# In the supplement of paper PMC12282887:
# ± gives the standard deviation of the averaged measurements.
# What was measured:
# Assay in all cases: promoter activity interaction Z-score (Lux/OD deviation from empty-vector control); higher = stronger promoter induction by the compound
# [1] = tested on: E. coli BW25113 acrABp lux reporter
# How it was run: (§1)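 Reporter strains of E. coli BW25113 grew at 37°C in 40 µl LB Lennox in 384-well plates. Readings of OD600 and luminescence were taken every 30 min over 12 h, integrated over 0–8 h (wild type) or 1–9 h (deletion strains), and wells below 10% of the median growth value were excluded. Scores are Z-transformed residuals of growth-normalised luminescence from a fit against a control.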
# [2] = tested on: E. coli BW25113 micFp lux reporter
# How it was run: as §1
# [3] = tested on: E. coli BW25113 ompFp lux reporter
# How it was run: as §1
# [4] = tested on: E. coli BW25113 robp lux reporter
# How it was run: as §1
# [5] = tested on: E. coli BW25113 soxSp lux reporter
# How it was run: as §1
# [6] = tested on: E. coli BW25113 tolCp lux reporter
# How it was run: as §1
# [7] = 24.5 µg/ml, genetic background: wild type
# [8] = 24.5 µg/ml, genetic background: ΔmarA
# [9] = 24.5 µg/ml, genetic background: Δrob
# [10] = 24.5 µg/ml, genetic background: ΔsoxS
# [11] = 49.1 µg/ml, genetic background: wild type
# [12] = 49.1 µg/ml, genetic background: ΔmarA
# [13] = 49.1 µg/ml, genetic background: Δrob
# [14] = 49.1 µg/ml, genetic background: ΔsoxS
# [15] = 98.1 µg/ml, genetic background: wild type
# [16] = 98.1 µg/ml, genetic background: ΔmarA
# [17] = 98.1 µg/ml, genetic background: Δrob
# [18] = 98.1 µg/ml, genetic background: ΔsoxS
# [19] = 196.3 µg/ml, genetic background: wild type
# [20] = 196.3 µg/ml, genetic background: ΔmarA
# [21] = 196.3 µg/ml, genetic background: Δrob
# [22] = 196.3 µg/ml, genetic background: ΔsoxS
compound,measurement,setting,value
C[C@H](CCC(=O)O)[C@H]1CC[C@H]2[C@@H]3CC[C@@H]4C[C@H](O)CC[C@]4(C)[C@H]3C[C@H](O)[C@]12C [Deoxycholic acid],promoter activity interaction Z-score,[1]; [7],-0.00545 ± 0.031
same,promoter activity interaction Z-score,[1]; [8],1.57 ± 0.29
same,promoter activity interaction Z-score,[1]; [9],-0.132 ± 0.14
same,promoter activity interaction Z-score,[1]; [10],-0.386 ± 0.27
same,promoter activity interaction Z-score,[1]; [11],-0.226 ± 0.0089
same,promoter activity interaction Z-score,[1]; [12],0.503 ± 0.52
same,promoter activity interaction Z-score,[1]; [13],-0.0467 ± 0.16
same,promoter activity interaction Z-score,[1]; [14],-0.057 ± 0.47
same,promoter activity interaction Z-score,[1]; [15],0.106 ± 0.28
same,promoter activity interaction Z-score,[1]; [16],1.38 ± 1.5
same,promoter activity interaction Z-score,[1]; [17],-0.154 ± 0.21
same,promoter activity interaction Z-score,[1]; [18],0.252 ± 0.27
same,promoter activity interaction Z-score,[1]; [19],-0.41 ± 0.14
same,promoter activity interaction Z-score,[1]; [20],0.181 ± 0.34
same,promoter activity interaction Z-score,[1]; [21],-0.162 ± 0.13
same,promoter activity interaction Z-score,[1]; [22],-0.502 ± 0.59
same,promoter activity interaction Z-score,[2]; [7],-0.343 ± 0.23
same,promoter activity interaction Z-score,[2]; [8],0.0199 ± 0.11
same,promoter activity interaction Z-score,[2]; [9],0.0283 ± 0.0044
same,promoter activity interaction Z-score,[2]; [10],-0.264 ± 0.083
same,promoter activity interaction Z-score,[2]; [11],-0.355 ± 0.065
same,promoter activity interaction Z-score,[2]; [12],0.175 ± 0.087
same,promoter activity interaction Z-score,[2]; [13],-0.0435 ± 0.061
same,promoter activity interaction Z-score,[2]; [14],-0.146 ± 0.02
same,promoter activity interaction Z-score,[2]; [15],0.114 ± 0.12
same,promoter activity interaction Z-score,[2]; [16],0.0675 ± 0.083
same,promoter activity interaction Z-score,[2]; [17],-0.0555 ± 0.049
same,promoter activity interaction Z-score,[2]; [18],0.221 ± 0.023
same,promoter activity interaction Z-score,[2]; [19],0.0636 ± 0.083
same,promoter activity interaction Z-score,[2]; [20],0.21 ± 0.12
same,promoter activity interaction Z-score,[2]; [21],-0.134 ± 0.011
same,promoter activity interaction Z-score,[2]; [22],-0.044 ± 0.02
same,promoter activity interaction Z-score,[3]; [7],-0.553 ± 0.23
same,promoter activity interaction Z-score,[3]; [8],-1.03 ± 0.14
same,promoter activity interaction Z-score,[3]; [9],-0.889 ± 0.033
same,promoter activity interaction Z-score,[3]; [10],-0.771 ± 0.0099
same,promoter activity interaction Z-score,[3]; [11],-0.241 ± 0.37
same,promoter activity interaction Z-score,[3]; [12],-0.568 ± 0.061
same,promoter activity interaction Z-score,[3]; [13],-0.421 ± 0.46
same,promoter activity interaction Z-score,[3]; [14],-0.619 ± 0.45
same,promoter activity interaction Z-score,[3]; [15],0.192 ± 0.079
same,promoter activity interaction Z-score,[3]; [16],-1.07 ± 0.24
same,promoter activity interaction Z-score,[3]; [17],-0.618 ± 0.14
same,promoter activity interaction Z-score,[3]; [18],-0.316 ± 0.15
same,promoter activity interaction Z-score,[3]; [19],-0.117 ± 0.52
same,promoter activity interaction Z-score,[3]; [20],-0.473 ± 0.02
same,promoter activity interaction Z-score,[3]; [21],-0.582 ± 0.058
same,promoter activity interaction Z-score,[3]; [22],-0.78 ± 0.4
same,promoter activity interaction Z-score,[4]; [7],0.346 ± 0.23
same,promoter activity interaction Z-score,[4]; [8],-0.527 ± 0.51
same,promoter activity interaction Z-score,[4]; [9],0.184 ± 0.84
same,promoter activity interaction Z-score,[4]; [10],-0.0515 ± 0.27
same,promoter activity interaction Z-score,[4]; [11],0.0327 ± 0.23
same,promoter activity interaction Z-score,[4]; [12],0.517 ± 0.54
same,promoter activity interaction Z-score,[4]; [13],0.31 ± 0.44
same,promoter activity interaction Z-score,[4]; [14],0.767 ± 0.39
same,promoter activity interaction Z-score,[4]; [15],0.553 ± 0.54
same,promoter activity interaction Z-score,[4]; [16],0.501 ± 0.48
same,promoter activity interaction Z-score,[4]; [17],0.729 ± 1.3
same,promoter activity interaction Z-score,[4]; [18],-0.0126 ± 0.038
same,promoter activity interaction Z-score,[4]; [19],0.502 ± 0.87
same,promoter activity interaction Z-score,[4]; [20],0.13 ± 0.13
same,promoter activity interaction Z-score,[4]; [21],-0.399 ± 0.066
same,promoter activity interaction Z-score,[4]; [22],0.439 ± 0.14
same,promoter activity interaction Z-score,[5]; [7],0.0465 ± 0.031
same,promoter activity interaction Z-score,[5]; [8],-0.0486 ± 0.044
same,promoter activity interaction Z-score,[5]; [9],0.0418 ± 0.059
same,promoter activity interaction Z-score,[5]; [10],-0.115 ± 0.036
same,promoter activity interaction Z-score,[5]; [11],0.0154 ± 0.03
same,promoter activity interaction Z-score,[5]; [12],-0.092 ± 0.13
same,promoter activity interaction Z-score,[5]; [13],-0.0215 ± 0.03
same,promoter activity interaction Z-score,[5]; [14],-0.228 ± 0.12
same,promoter activity interaction Z-score,[5]; [15],0.124 ± 0.18
same,promoter activity interaction Z-score,[5]; [16],-0.348 ± 0.085
same,promoter activity interaction Z-score,[5]; [17],-0.0505 ± 0.11
same,promoter activity interaction Z-score,[5]; [18],-0.203 ± 0.29
same,promoter activity interaction Z-score,[5]; [19],-0.0569 ± 0.038
same,promoter activity interaction Z-score,[5]; [20],-0.335 ± 0.053
same,promoter activity interaction Z-score,[5]; [21],-0.26 ± 0.051
same,promoter activity interaction Z-score,[5]; [22],-0.515 ± 0.0068
same,promoter activity interaction Z-score,[6]; [7],0.918 ± 0.69
same,promoter activity interaction Z-score,[6]; [8],0.218 ± 0.13
same,promoter activity interaction Z-score,[6]; [9],1.08 ± 1.6
same,promoter activity interaction Z-score,[6]; [10],0.883 ± 0.56
same,promoter activity interaction Z-score,[6]; [11],0.21 ± 0.56
same,promoter activity interaction Z-score,[6]; [12],0.972 ± 1.2
same,promoter activity interaction Z-score,[6]; [13],0.2888 ± 0.00083
same,promoter activity interaction Z-score,[6]; [14],-0.388 ± 0.38
same,promoter activity interaction Z-score,[6]; [15],0.816 ± 0.38
same,promoter activity interaction Z-score,[6]; [16],0.304 ± 0.81
same,promoter activity interaction Z-score,[6]; [17],0.00196 ± 0.37
same,promoter activity interaction Z-score,[6]; [18],1.18 ± 1.1
same,promoter activity interaction Z-score,[6]; [19],-0.28 ± 1.4
same,promoter activity interaction Z-score,[6]; [20],-0.467 ± 0.27
same,promoter activity interaction Z-score,[6]; [21],-0.148 ± 0.072
same,promoter activity interaction Z-score,[6]; [22],-0.718 ± 1.1
